Data taken from PubChem BioAssay (Tox21).
Records with an inconclusive call do not appear. The source made the active and inactive calls. The call rests on the fitted dose curve.

Experiment: qHTS assay to identify small molecule agonists of H2AX - cell viability counter screen (AID 1224847); further: top concentration of the series differs between compounds; nearly all actives have a fitted effect of over 30% in size
Details: CHO-K1 viability, CellTiter-Glo luminescence, 3 h; series mostly up to 154 µM
Description: National Center for Advancing Translational Sciences [NCATS]
NIH Chemical Genomics Center [NCGC]
U.S. Environmental Protection Agency [EPA]
National Institutes of Environmental Health Sciences [NIEHS]
National Toxicology Program [NTP]
U.S. Food and Drug Administration [FDA]
HTRF phospho-H2AX (Ser139) assay (Cisbio Bioassays, US) enables the quantitative detection of the histone variant H2AX when phosphorylated on serine 139. When double-stranded DNA breaks, either by ionizing radiation or endogenous physiological processes, H2AX becomes phosphorylated at Ser139. This phospho-Ser139 serves as a sensitive biomarker for the detection of such breaks, localizing the site of DNA repair. So, HTRF phospho-H2AX Ser139 is a pertinent assay to study genome stability, the cell cycle, DNA repair, and it serves as a biomarker for cancer, and to understand aging. Wild type CHO-K1 cells were used to identify the inducers of Phospho-H2AX Ser 139 from the Tox21 compound collections. Also cytotoxicity of the Tox21 10K compound library against the CHO-K1 cell line was tested by measuring the cell viability using CellTiter-Glo assay (Promega, Madison, WI).
Tox21 Assay Protocol Summary:
The CHO-K1 cells suspended in culture medium containing 10% FBS were dispensed at 1000 cells/ 3 ul/well in 1536-well white wall/solid bottom plates (Greiner Bio-One North America, NC) using a Multidrop Combi (Thermo Fisher Scientific Inc., Waltham, MA). After the assay plates were incubated at 37C overnight, 23 nl of compounds at 15 concentrations (from 5-48 columns) or positive control (from 1 to 4 columns) were transferred to the assay plates using a Pintool station (Wako, San Diego, CA) into each well resulting in a final DMSO concentration of 0.76%. After 3hr incubation at 37C, 3 uL/well CellTiter-Glo luminescent cell viability reagent (Promega Corporation, Madison, WI) was added using a Flying Reagent Dispenser (FRD) (Aurora Discovery, CA). After incubation at room temperature for 30 min, the luminescence intensity was read using a ViewLux plate reader (PerkinElmer, Waltham, MA).
On the % scale 0 is the no-effect control and ±100 the full control effect.

| Structure (SMILES) | outcome | activity change, negative = cytotoxicity |
| --- | --- | --- |
| C[C@H]1COc2c(C3(N)CC3)c(F)cc3c(=O)c(C(=O)O)cn1c23 | inactive |  |
| CCCCCC(CC)OC(=O)CCCOc1ccc(Cl)cc1Cl (stereo not given) | inactive |  |
| C/C=C(\C)C(=O)OC/C=C(\C)CCC=C(C)C | inactive |  |
| O=C1CCCc2c(O)cccc21 | inactive |  |
| Cc1cc(O)c(Cl)cc1C | inactive |  |
| CCCCCCCC(=O)N(C)C | inactive |  |
| C=CCn1cc[n+](C)c1 | inactive |  |
| CC(=O)OC1CCC(C(C)(C)C)CC1 (stereo not given) | inactive |  |
| N#Cc1ccccc1C#N | inactive |  |
| COCCCOc1cc(C[C@@H](C[C@H](N)[C@@H](O)C[C@H](C(=O)NCC(C)(C)C(N)=O)C(C)C)C(C)C)ccc1OC | inactive |  |
| O=CN1CCCCC1 | inactive |  |
| CCCC(C)C(O)CC (stereo not given) | inactive |  |
| N=C(N)N1CCc2ccccc2C1 |  | 1.46% [at 14 µM] (inactive) |
| Cc1cc(C)c(C)c(C)c1 | inactive |  |
| CC(C)C(=O)Nc1cccc(C2CN3CCSC3=N2)c1 (stereo not given) | inactive |  |
| COCc1nnc(-c2ccc[n+]([O-])c2)n1-c1c(Cl)c(Cl)cc2[nH]c(=O)c(=O)[nH]c12 | inactive |  |
| O=C(O)CCCCCCCCCC(=O)O | inactive |  |
| CC(=O)SC[C@@H](C)C(=O)N1CCC[C@H]1C(=O)N[C@@H](Cc1ccccc1)C(=O)O | inactive |  |
| CCc1ncc(C)[nH]1 | inactive |  |
| C[C@@H]1CCC[C@H](C)N1CCCC(O)(c1ccccc1)c1ccccn1 (stereo not given in full) | inactive |  |

| Structure (SMILES) | outcome | activity change, negative = cytotoxicity |
| --- | --- | --- |
| CC[N+](C)(CC)CC | inactive |  |
| C/C(Cl)=C/CCl | inactive |  |
| COC(C)(C)CC(C)=O | inactive |  |
| CC(C)(C)c1ccc(C(=O)CCCCl)cc1 | inactive |  |
| CC(=O)Oc1ccc(C(C)=O)cc1 | inactive |  |
| CCC(C)(C)C | inactive |  |
| O=C1c2ccccc2C(=O)N1CO | inactive |  |
| CCCCCCCCCCCCCCCCN(C)C |  | -3.36% [at 14 µM] (inactive) |
| C=CCN(CC=C)CC=C | inactive |  |
| COc1cnc(NS(=O)(=O)c2ccc(N)cc2)nc1 | inactive |  |
| CC(C)(C)OC(=O)c1ccccc1C(=O)O | inactive |  |
| BrCCOc1ccccc1 | inactive |  |
| CCCCCCCCCCCCCCBr | inactive |  |
| COC(=O)/C=C(\C)CCC=C(C)C | inactive |  |
| CCCCNCC | inactive |  |
| O=P(O)(O)C(O)(Cc1cccnc1)P(=O)(O)O | inactive |  |
| CC(C)(C)C(=O)CC(=O)C(C)(C)C | inactive |  |
| CCOC(=O)CN1CCCC1=O | inactive |  |
| NS(=O)(=O)c1cc2c(cc1C(F)(F)F)NCNS2(=O)=O | inactive |  |
| C=CC(=O)OCCOCCOCC | inactive |  |
